These results are taken from PubChem BioAssay (Tox21).

The nature of assay [1]: Human pregnane X receptor (PXR) small molecule agonists, qHTS cell viability counter screen (AID 1346977). Also: nearly all actives have a fitted effect of over 50% in size. Also: potency is read from the fitted curve at half-maximal effect. The method in brief: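 HepG2 cells stably carrying the PXR-Luc reporter are cultured with 5% charcoal-stripped FBS and treated with compounds for 24hr. CellTiter-Fluor is added at 23hr and fluorescence is read after 1hr.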
(qHTS replaces the single test concentration by a dilution series.)

Assay [2] in a line: Caspase-3/7 induction in HepG2 cells by small molecules, qHTS assay (AID 1346978). Also: nearly all actives have a fitted effect of over 15% in size. The method in brief: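 Wild-type HepG2 cells, 2,000/well, settled 5 hr at 37 C and 5% CO2, then compound-treated for 17 hr; caspase-3/7 activity read by luminescent Caspase-Glo 3/7 after 30 min at room temperature.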
Assay [3] is described as follows: Caspase-3/7 induction in CHO-K1 cells by small molecules, qHTS cell viability counter screen (AID 1346979). Also: nearly all actives have a fitted effect of over 35% in size. Also: potency is read from the fitted curve at half-maximal effect. The essentials:
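Seeding: 1,500 CHO-K1 cells/well. Rest: 5hr, 37C. Treatment: compounds in DMSO, 16hr. Read: CellTiter-Fluor, 1hr, fluorescence.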

The nature of assay [4]: Caspase-3/7 induction in CHO-K1 cells by small molecules, qHTS assay (AID 1346980). Also: nearly all actives have a fitted effect of over 15% in size. The essentials: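 Wild-type CHO-K1 cells exposed to compounds for 17hr at 37 C, 5% CO2. Caspase-3/7 activity then measured by Caspase-Glo 3/7 luminescence after 30min at room temperature.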
Assay [5] is described as follows: Caspase-3/7 induction in HepG2 cells by small molecules, qHTS cell viability counter screen (AID 1346981). Also: nearly all actives have a fitted effect of over 30% in size. Also: potency is read from the fitted curve at half-maximal effect. As to activity change, negative = cytotoxicity: series mostly up to about 92 µM. The method in brief: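 Steps: seed 2,000 HepG2 cells per well; incubate 5 hr at 37 C; pin-add compounds in DMSO; incubate 16 hr; add CellTiter-Fluor; after 1 hr at 37 C and 5% CO2, read fluorescence.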
Assay [6] has as its target Nuclear receptor subfamily 1 group I member 2 (Homo sapiens) (UniProt O75469). The experiment in a line: Human pregnane X receptor (PXR) small molecule agonists, qHTS assay (AID 1346982). Also: nearly all actives have a fitted effect of over 35% in size. Also: potency is read from the fitted curve at half-maximal effect. The method in brief:
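Agonist mode qHTS: PXR-Luc HepG2 cells plated 5 hr before DMSO-dissolved compounds were pinned in, cultured 24 hr at 37 C, 5% CO2; ONE-Glo luminescence readout.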

Assay [7] deals with Acetylcholinesterase (Homo sapiens) (UniProt P22303). As to the kind of experiment: Acetylcholinesterase (AChE) small molecule antagonists: colormetric cell-based qHTS assay (AID 1347395; calls by dose curve; also: nearly all actives have a fitted effect of over 30% in size). The essentials:
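Quantitative HTS in attached SH-SY5Y cells: 30 min compound exposure, then 90 min with acetylthiocholine and DTNB at 37 C; colour from thiocholine reports AChE activity.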

For assay [8] the target is unchanged. The experiment in a line: Acetylcholinesterase (AChE) small molecule antagonists: enzyme-based qHTS assay (AID 1347397; calls by dose curve; also: nearly all actives have a fitted effect of over 55% in size). Conditions: Potency: AChE enzyme activity inhibition. The method in brief:
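Recombinant human AChE (50 mU/mL) preincubated with compound 30 min at room temperature; acetylthiocholine plus DTNB then added, and thiocholine formation read colorimetrically after 10 min at room temperature. DMSO served as vehicle control.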

Assay [9] shares this target. The experiment in a line: Acetylcholinesterase (AChE) small molecule antagonists: fluorescence cell-based qHTS assay (AID 1347398; calls by dose curve; also: nearly all actives have a fitted effect of over 50% in size). The note with it: Potency: AChE activity. The method in brief: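 SH-SY5Y cells (2000/well), attached overnight, incubated with compound 30 min at 37 C. Acetylthiocholine plus Thiolite Green then added for 40 min at room temperature. Thiocholine fluorescence (Ex/Em 490/520 nm) reports cellular AChE activity.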

Assay [10] shares this target. As to the kind of experiment: Acetylcholinesterase (AChE) small molecule antagonists: enzyme-based qHTS assay with human liver microsomes (AID 1347399; calls by dose curve; also: nearly all actives have a fitted effect of over 60% in size). Conditions: Potency: qHTS inhibition. The essentials:
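Recombinant human AChE (50 mU/mL in the enzyme mix) and human liver microsomes (0.25 mg/mL final) were preincubated with compound and NADPH (0.25 mg/mL final) for 30 min at 37 C. Acetylthiocholine/DTNB was then added; thiocholine was read colorimetrically after 10 min at room temperature.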

The target in assay [11] is Cytochrome P450 2D6 (Homo sapiens) (UniProt P10635). The experiment in a line: Cytochrome P450 Family 2 Subfamily D Member 6 (CYP2D6) small molecule antagonists: luciferase reporter qHTS assay (AID 1671196). Also: nearly all actives have a fitted effect of over 50% in size. Also: potency is read from the fitted curve at half-maximal effect. As to activity change, negative = inhibition: series mostly up to about 120 µM. The method in brief: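 P450-Glo format: CYP2D6 converts a proluciferin substrate to luciferin in an NADPH-driven reaction lasting 1 h at room temperature. Light output, proportional to CYP2D6 activity, reflects interference by test chemicals.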
Chain of Cytochrome P450 2D6 (Homo sapiens) (P10635 whole entry, looked up): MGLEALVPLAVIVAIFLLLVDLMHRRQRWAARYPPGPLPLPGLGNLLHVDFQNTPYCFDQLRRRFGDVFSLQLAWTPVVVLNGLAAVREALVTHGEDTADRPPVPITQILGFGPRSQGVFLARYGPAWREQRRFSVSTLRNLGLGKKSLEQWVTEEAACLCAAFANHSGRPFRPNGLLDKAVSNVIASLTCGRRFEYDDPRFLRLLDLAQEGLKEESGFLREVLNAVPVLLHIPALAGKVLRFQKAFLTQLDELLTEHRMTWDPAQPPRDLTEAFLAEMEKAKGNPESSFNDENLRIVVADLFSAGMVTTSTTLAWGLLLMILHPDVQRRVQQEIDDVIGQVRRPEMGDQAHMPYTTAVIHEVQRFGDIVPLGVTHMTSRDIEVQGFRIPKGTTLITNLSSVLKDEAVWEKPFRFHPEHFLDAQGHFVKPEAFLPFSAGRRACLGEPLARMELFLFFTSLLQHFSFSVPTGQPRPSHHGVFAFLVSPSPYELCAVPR
(Reporter assays use an easily measured gene product as a stand-in for the process of interest.)

Assay [12] has as its target Cytochrome P450 2C19 (Homo sapiens) (UniProt P33261). As to the kind of experiment: Cytochrome P450 Family 2 Subfamily C Member 19 (CYP2C19) small molecule antagonists: luciferase reporter qHTS assay (AID 1671197). Also: nearly all actives have a fitted effect of over 65% in size. Also: potency is read from the fitted curve at half-maximal effect. As to activity change, negative = inhibition: series mostly up to about 120 µM. The method in brief: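 Light output is proportional to CYP2C19 activity: proluciferin substrate is converted to luciferin, then detected by a luciferin detection reagent that also stops the 1 h, 37C NADPH-driven reaction. Ketoconazole serves as positive control.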

Assay [13] addresses Cytochrome P450 2C9 (Homo sapiens) (UniProt P11712). As to the kind of experiment: Cytochrome P450 Family 2 Subfamily C Member 9 (CYP2C9) small molecule antagonists: luciferase reporter qHTS assay (AID 1671198). Also: nearly all actives have a fitted effect of over 50% in size. Also: potency is read from the fitted curve at half-maximal effect. As to activity change, negative = inhibition: series mostly up to about 120 µM. The method in brief:
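P450-Glo proluciferin substrate with CYP2C9 enzyme; 10 min RT preincubation, then NADPH regeneration 1 h at 37C; luciferin detection reagent 20 min RT, luminescence in relative luminescence units.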

The target of assay [14] is Voltage-gated inwardly rectifying potassium channel KCNH2 (Homo sapiens) (UniProt Q12809). As to the kind of experiment: Human Ether-a-go-go-Related Gene (hERG) channel small molecule antagonists: fluorescence cell-based qHTS assay (AID 1671200). The method in brief:
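First, 1000 cells per well are seeded and cultured overnight at 37 C. Next, FluxOR II dye is loaded for 1 h at room temperature, protected from light. After 10 more minutes, stimulus is added and fluorescence is read.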
On the technique in general: Block of hERG is tested as a sign of cardiac risk.

Assay [15] concerns the target Cytochrome P450 3A4 (Homo sapiens) (UniProt P08684). The experiment in a line: Cytochrome P450 Family 3 Subfamily A Member 4 (CYP3A4) small molecule antagonists: luciferase reporter qHTS assay (AID 1671201). Also: nearly all actives have a fitted effect of over 50% in size. Also: potency is read from the fitted curve at half-maximal effect. As to activity change, negative = inhibition: series mostly up to about 120 µM. The method in brief:
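Enzyme and proluciferin substrate are mixed with test chemicals for 10 min, then NADPH regeneration system drives turnover for 1 h at room temperature. A detection reagent halts the reaction; luminescence after 20 min gives relative activity.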

For assay [16], the target named is Cytochrome P450 1A2 (Homo sapiens) (UniProt P05177). As to the kind of experiment: Cytochrome P450 Family 1 Subfamily A Member 2 (CYP1A2) small molecule antagonists: luciferase reporter qHTS assay (AID 1671199). Also: nearly all actives have a fitted effect of over 50% in size. Also: potency is read from the fitted curve at half-maximal effect. As to activity change, negative = inhibition: series mostly up to about 120 µM. The essentials:
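Inhibition of CYP1A2 conversion of proluciferin to luciferin, detected by luminescence. Reaction run 1 h at room temperature with NADPH regeneration after brief compound preincubation.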

A number with no mark means an inactive call. Records with an inconclusive call do not appear. The source made the active and inactive calls. Unless noted, calls follow the shape of the dose curve; as a rule, active = well fitted curve in the direction sought with a large enough effect in the repeat runs; inconclusive = weak or mixed curves; inactive = no such curve, though single readings can be large; an effect the other way counts as inactive or inconclusive.
% is scaled to controls: 0 for no effect and ±100 for the full control effect.

Chain of Acetylcholinesterase (Homo sapiens) (P22303 whole entry, looked up): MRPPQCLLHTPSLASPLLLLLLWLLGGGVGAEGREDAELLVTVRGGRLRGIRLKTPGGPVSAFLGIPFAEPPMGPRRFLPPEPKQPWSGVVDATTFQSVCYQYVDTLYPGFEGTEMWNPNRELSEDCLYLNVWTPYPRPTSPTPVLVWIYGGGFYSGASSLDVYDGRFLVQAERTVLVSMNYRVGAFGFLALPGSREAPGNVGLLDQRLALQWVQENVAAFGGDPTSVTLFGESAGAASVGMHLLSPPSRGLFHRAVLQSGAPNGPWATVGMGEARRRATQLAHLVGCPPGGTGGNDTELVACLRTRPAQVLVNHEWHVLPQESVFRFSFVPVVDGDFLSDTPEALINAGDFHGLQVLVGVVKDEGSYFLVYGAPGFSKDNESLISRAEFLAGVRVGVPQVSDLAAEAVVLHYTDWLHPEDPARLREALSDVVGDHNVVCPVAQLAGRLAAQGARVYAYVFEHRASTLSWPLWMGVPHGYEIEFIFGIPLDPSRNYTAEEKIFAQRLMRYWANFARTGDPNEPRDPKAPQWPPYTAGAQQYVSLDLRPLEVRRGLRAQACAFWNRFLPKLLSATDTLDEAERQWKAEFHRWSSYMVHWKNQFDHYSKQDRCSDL
Chain of Cytochrome P450 2C19 (Homo sapiens) (P33261 whole entry, looked up): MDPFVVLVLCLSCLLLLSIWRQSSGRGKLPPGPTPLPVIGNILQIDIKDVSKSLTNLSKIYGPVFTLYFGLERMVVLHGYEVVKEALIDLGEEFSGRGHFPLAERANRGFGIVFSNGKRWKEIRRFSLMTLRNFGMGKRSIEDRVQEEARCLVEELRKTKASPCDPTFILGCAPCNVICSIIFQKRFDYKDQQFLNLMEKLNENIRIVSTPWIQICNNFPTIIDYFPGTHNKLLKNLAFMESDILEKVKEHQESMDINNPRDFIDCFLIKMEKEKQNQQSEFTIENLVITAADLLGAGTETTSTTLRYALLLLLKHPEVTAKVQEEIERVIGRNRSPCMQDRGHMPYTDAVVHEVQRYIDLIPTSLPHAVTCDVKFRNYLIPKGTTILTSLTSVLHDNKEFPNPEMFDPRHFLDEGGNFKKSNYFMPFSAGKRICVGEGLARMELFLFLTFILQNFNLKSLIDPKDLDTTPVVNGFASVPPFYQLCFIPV
Chain of Nuclear receptor subfamily 1 group I member 2 (Homo sapiens) (O75469 whole entry, looked up): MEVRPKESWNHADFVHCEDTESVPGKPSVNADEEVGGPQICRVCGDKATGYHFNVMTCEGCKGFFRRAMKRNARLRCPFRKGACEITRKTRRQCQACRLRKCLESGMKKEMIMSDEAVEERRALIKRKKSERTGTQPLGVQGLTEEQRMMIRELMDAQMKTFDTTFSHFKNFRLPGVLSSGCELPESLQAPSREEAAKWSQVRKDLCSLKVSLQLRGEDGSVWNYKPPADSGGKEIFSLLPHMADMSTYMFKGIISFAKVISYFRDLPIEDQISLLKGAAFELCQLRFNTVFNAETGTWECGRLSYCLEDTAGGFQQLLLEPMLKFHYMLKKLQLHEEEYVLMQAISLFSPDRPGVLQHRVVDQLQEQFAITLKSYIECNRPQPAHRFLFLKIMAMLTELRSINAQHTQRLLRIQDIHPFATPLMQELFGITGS
Chain of Voltage-gated inwardly rectifying potassium channel KCNH2 (Homo sapiens) (Q12809 whole entry, looked up): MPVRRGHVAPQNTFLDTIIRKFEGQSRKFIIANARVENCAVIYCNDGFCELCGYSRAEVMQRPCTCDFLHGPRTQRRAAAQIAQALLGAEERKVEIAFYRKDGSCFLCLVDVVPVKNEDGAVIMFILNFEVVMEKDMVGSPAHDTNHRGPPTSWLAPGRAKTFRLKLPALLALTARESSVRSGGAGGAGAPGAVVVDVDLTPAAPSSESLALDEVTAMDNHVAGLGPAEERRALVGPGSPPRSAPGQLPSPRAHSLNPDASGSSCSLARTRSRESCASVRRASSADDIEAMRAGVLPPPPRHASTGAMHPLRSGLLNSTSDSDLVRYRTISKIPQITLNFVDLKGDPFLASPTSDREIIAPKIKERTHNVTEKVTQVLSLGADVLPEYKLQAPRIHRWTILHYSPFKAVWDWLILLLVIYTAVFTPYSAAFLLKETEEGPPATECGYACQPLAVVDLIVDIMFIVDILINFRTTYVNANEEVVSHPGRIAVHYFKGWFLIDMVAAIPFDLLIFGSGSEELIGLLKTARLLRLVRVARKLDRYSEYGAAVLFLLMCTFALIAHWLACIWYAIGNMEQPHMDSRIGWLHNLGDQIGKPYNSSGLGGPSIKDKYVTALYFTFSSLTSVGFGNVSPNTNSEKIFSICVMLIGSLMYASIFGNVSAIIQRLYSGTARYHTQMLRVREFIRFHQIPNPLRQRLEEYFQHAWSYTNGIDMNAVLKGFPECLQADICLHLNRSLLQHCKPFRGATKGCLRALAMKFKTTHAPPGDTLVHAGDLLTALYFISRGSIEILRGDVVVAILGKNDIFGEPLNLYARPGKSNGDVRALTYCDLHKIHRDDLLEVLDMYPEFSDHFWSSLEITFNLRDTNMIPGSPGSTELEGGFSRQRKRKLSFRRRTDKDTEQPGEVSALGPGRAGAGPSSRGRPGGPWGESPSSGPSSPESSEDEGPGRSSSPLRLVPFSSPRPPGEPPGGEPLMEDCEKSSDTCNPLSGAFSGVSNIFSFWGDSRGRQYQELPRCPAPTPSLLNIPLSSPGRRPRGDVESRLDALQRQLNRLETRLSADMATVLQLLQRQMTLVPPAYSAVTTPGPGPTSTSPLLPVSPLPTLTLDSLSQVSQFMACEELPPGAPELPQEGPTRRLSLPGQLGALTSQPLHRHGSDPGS
Chain of Cytochrome P450 1A2 (Homo sapiens) (P05177 whole entry, looked up): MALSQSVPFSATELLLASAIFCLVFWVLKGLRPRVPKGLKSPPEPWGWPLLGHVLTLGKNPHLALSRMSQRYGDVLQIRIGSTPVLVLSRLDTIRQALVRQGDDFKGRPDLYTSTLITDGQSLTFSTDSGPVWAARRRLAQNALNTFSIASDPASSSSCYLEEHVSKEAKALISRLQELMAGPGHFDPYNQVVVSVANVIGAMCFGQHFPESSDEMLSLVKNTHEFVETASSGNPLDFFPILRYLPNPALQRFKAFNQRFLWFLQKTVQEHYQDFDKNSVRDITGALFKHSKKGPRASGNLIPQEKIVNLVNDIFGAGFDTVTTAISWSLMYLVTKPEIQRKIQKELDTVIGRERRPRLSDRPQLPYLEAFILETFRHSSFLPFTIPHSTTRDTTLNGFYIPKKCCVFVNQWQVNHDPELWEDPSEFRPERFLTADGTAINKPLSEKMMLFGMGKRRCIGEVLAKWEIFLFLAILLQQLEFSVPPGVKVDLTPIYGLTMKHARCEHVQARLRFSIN
Chain of Cytochrome P450 2C9 (Homo sapiens) (P11712 whole entry, looked up): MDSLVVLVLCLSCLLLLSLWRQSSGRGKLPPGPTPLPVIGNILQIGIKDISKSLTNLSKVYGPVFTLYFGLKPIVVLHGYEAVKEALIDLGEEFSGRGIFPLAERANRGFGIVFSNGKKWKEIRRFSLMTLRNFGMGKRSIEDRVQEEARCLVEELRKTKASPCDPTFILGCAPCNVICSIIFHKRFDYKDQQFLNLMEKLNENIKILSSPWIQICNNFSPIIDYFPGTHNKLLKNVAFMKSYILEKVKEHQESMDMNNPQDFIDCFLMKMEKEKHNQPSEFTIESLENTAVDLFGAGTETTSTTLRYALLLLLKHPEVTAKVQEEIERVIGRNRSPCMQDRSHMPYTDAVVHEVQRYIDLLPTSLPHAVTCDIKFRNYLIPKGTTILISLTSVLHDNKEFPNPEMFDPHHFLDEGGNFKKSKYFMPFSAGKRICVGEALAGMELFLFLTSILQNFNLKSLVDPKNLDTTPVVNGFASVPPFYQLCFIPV
Chain of Cytochrome P450 3A4 (Homo sapiens) (P08684 whole entry, looked up): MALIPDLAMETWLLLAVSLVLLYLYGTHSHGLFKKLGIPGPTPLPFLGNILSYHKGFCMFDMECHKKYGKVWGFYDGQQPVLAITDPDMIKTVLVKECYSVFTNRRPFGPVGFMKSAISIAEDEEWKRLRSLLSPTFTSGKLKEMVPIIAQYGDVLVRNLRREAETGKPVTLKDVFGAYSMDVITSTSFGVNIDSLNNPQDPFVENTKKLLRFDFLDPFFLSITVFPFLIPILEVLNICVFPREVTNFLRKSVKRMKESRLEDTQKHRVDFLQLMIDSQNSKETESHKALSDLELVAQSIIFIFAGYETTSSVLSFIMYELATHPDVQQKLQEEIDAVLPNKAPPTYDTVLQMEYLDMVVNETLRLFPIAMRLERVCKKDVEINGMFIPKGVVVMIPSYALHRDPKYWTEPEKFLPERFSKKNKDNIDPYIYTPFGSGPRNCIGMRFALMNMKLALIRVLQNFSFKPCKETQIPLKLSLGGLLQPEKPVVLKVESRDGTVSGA

Turning to `COC(=O)C(C)N(C(=O)c1ccco1)c1c(C)cccc1C` (stereo not drawn), the Potency entry in assay [1], in assay [2], in assay [3], in [4], in assay [5] and in [7] was “inactive” in each case. Moreover, the Potency result in assay [8], in assay [9], in assay [10], in [11], in assay [14] and in assay [15] was “inactive” in each case. Further, the Potency in [6] was 10.9 µM (active); in assay [12] it was 11.2 µM (active); in assay [13], 31.7 µM (active).

Consider `Clc1c(Cl)c(Cl)c(Cl)c(Cl)c1Cl`, for which the activity change, negative = cytotoxicity is 0.664% [at 8.39 µM] in assay [1], 0.636% [at 8.39 µM] in assay [3] and -1.11% [at 8.39 µM] in assay [5]. In addition, the caspase activation in assay [2] is -1.49% [at 8.39 µM]. The caspase-3/7 activation in assay [4] was 0.528% [at 8.39 µM]. For the same compound, the activation in assay [6] was -14.4% [at 8.39 µM]. In addition, the activity, negative = inhibition in assay [7] was -1.38% [at 10.5 µM]. Further, the activity change, negative = inhibition was -1.5% [at 10.5 µM] in assay [8]; 3.1% [at 10.5 µM] in [9]; 0% [at 10.5 µM] in assay [10]; -7.24% [at 10.5 µM] in [11]; 17.2% [at 10.5 µM] in assay [12]; -2.13% [at 10.5 µM] in assay [13]. The values for the activity change, negative = inhibition in assay [16], in [14] and in [15] were -10.9% [at 10.5 µM], 10.1% [at 6.97 µM] and 4.21% [at 10.5 µM], respectively.

Regarding `CN1[C@@H]2CC[C@H]1CC(O)C2` (stereo partly drawn), the Potency entry in assay [1], in assay [2], in [3], in assay [4], in [5] and in [6] was “inactive” each time. Moreover, the Potency result in assay [7], in [8], in assay [9], in assay [10], in assay [11] and in [13] was “inactive” throughout. In addition, the Potency result in assay [16] and in [14] was “inactive” in each case.

For `COCCC#N`, the Potency entry in assay [1], in assay [2], in [3], in assay [4], in [5] and in assay [6] was “inactive” each time. Moreover, the Potency entry in assay [7], in assay [8], in [9], in [10], in [11] and in assay [12] was “inactive” throughout. Also, the Potency result in assay [13], in assay [16] and in assay [15] was “inactive” in each case.

On to `O=C(Cl)c1ccccc1F`, for which the Potency entry in assay [1], in assay [2], in assay [3], in assay [4], in [5] and in [6] was “inactive” in each case. For the same compound, the Potency entry in assay [7], in assay [8], in assay [9], in [10], in assay [16] and in assay [14] was “inactive” throughout. Also, the Potency entry in [15] is “inactive”.

Turning to `CC1CCCC1`, the Potency entry in assay [1], in assay [2], in assay [3], in [4], in assay [5] and in [6] was “inactive” in each case. In addition, the Potency result in [7], in assay [8], in assay [9], in assay [10], in assay [11] and in [14] was “inactive” throughout. Also, the Potency in assay [12] is 17.6 µM (active); in [13], 8.8 µM (active); in assay [16], 39.3 µM (active); in assay [15] it was 27.8 µM (active).

Take `O=C(O)CCCCCCNC1c2ccccc2CCc2ccccc21`: the Potency result in [1], in assay [2], in assay [3], in assay [4], in [5] and in assay [6] was “inactive” throughout. The Potency result in [7], in [8], in assay [9], in assay [10], in [12] and in assay [13] was “inactive” each time. Further, the Potency entry in assay [16] and in assay [14] was “inactive” throughout.

Take `COC(=O)N(OC)c1ccccc1COc1ccn(-c2ccc(Cl)cc2)n1`: the Potency in [1] is 5.45 µM (active); in assay [3], 0.0433 µM (active); in assay [5], 54.5 µM (active); in assay [6], 68.6 µM (active); in assay [11] it was 22.4 µM (active); in assay [12], 0.283 µM (active). The Potency in [13] was 7.1 µM (active); in [16], 1.12 µM (active). Moreover, the Potency entry in assay [2], in assay [4], in assay [7], in assay [8], in [9] and in assay [10] was “inactive” throughout. For the same compound, in [15], the Potency entry is “inactive”.
